# According to PMC5540273 (PLoS ONE, 2017):
# Tests used:
# Details in all cases: concentration: 1 μM, replicates: in singlicate; n = 1
# [1] = system: FGFR4
# [2] = system: FGR
# [3] = system: FLT1
# [4] = system: FLT3-autoinhibited
# [5] = system: FLT3
# [6] = system: FLT4
# [7] = system: FRK
# [8] = system: FYN
# [9] = system: GAK
# [10] = system: T1, GCN2(Kin.Dom.2,S808G)
# T1 construct: gene EIF2AK4
# [11] = system: GRK1
# [12] = system: T2, GRK2
# T2 construct: gene ADRBK1
# [13] = system: T3, GRK3
# T3 construct: gene ADRBK2
# [14] = system: GRK4
# [15] = system: GRK7
# [16] = system: GSK3A
# [17] = system: GSK3B
# [18] = system: T4, HASPIN
# T4 construct: gene GSG2
# [19] = system: HCK
# [20] = system: HIPK1
# 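Further: KINOMEscan kinase panel screen.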
Structure (SMILES),%Inh [1] [%],%Inh [2] [%],%Inh [3] [%],%Inh [4] [%],%Inh [5] [%],%Inh [6] [%],%Inh [7] [%],%Inh [8] [%],%Inh [9] [%],%Inh [10] [%],%Inh [11] [%],%Inh [12] [%],%Inh [13] [%],%Inh [14] [%],%Inh [15] [%],%Inh [16] [%],%Inh [17] [%],%Inh [18] [%],%Inh [19] [%],%Inh [20] [%]
COc1cc2c(Nc3cccc(NC(=O)c4ccccc4)c3)ncnc2cc1OCCCN1CCOCC1 [GSK223810],3,0,61,0,6,28,17,24,16,0,0,14,0,15,0,0,0,0,0,0
CC(C)N1CCC(n2cnc(-c3ccc(F)cc3)c2-c2ccnc(N)n2)CC1 [SB-223132],0,16,0,0,0,0,1,0,2,0,0,0,0,4,0,17,0,12,0,30
Fc1cccc(COc2ccc(Nc3ncnc4sc(-c5ccc[nH]5)cc34)cc2Cl)c1 [GW707818],12,3,22,7,0,3,0,45,4,0,0,0,0,0,0,22,3,0,0,0
N#Cc1ccc(Oc2ccc(Nc3ncnc4cc[nH]c34)cc2Cl)cc1,27,22,8,15,10,0,23,20,17,10,27,0,7,12,14,19,0,0,21,32
O=C(c1ccc(-c2cc(-c3c[nH]nc3-c3ccccn3)ccn2)cc1)N1CCCC1 [GW792479],0,17,18,0,8,0,0,5,33,0,21,0,0,0,0,14,0,2,12,42
COc1ccc(Nc2nccc(N3CCC(NC(=O)c4cccc(NC(C)=O)c4)C3)n2)cc1 (stereo not drawn) [GSK1379732],3,27,23,0,0,6,0,0,16,9,0,2,49,0,0,4,0,46,0,0
CCc1nc(-c2cccc(C)c2)c(-c2ccnc(NC(=O)c3ccccc3)c2)s1,0,35,0,1,0,8,0,0,33,0,0,25,7,0,17,0,0,0,27,25
COC(=O)c1cccc(NC(=O)NCCNc2ccnc(Nc3ccc(F)cc3)n2)c1 [GSK1379883],0,9,28,0,0,17,1,0,0,6,0,0,17,2,0,19,0,37,0,0
Cl.Cl.c1ccc(-c2cc3ccncc3cc2OC2CCNCC2)cc1 [GSK1122999],30,23,28,0,4,22,0,44,12,11,0,0,0,9,10,21,18,89,0,5
